Holding throughout (conditions): mRNA level, 48 h; actives raise or lower the signal
Read-out in experiment [1]: Tumor necrosis factor receptor superfamily member 6 (Homo sapiens) (UniProt P25445)
The experiment can be described thus: LTEA_HepaRG_FAS: Life Technologies and Expression Analysis (LTEA) Assay for Fas cell surface death receptor (FAS) using HepaRG (AID 2283447). The method in brief:
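FAS transcript level was measured by TaqMan qRT-PCR against three housekeeping genes after 48 h chemical exposure. Cells were HepaRG, 0.5% DMSO vehicle, with a top concentration of 100 uM and half-log dilutions over eight points, in duplicate.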

Read-out in experiment [2]: Fatty acid synthase (Homo sapiens) (UniProt P49327)
In words: LTEA_HepaRG_FASN: Life Technologies and Expression Analysis (LTEA) Assay for Fatty Acid Synthase (FASN) using HepaRG (AID 2283448). The method in brief: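 FASN transcript measured by TaqMan qRT-PCR, normalised to three housekeeping genes, after 48 h chemical exposure of HepaRG cells. Eight-point half-log series from 100 uM in 0.5% DMSO, duplicates; gain or loss fitted against vehicle.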

Read-out in experiment [3]: Cyclin D2 (CCND2), CCND2 (gene 894)
In words: LTEA_HepaRG_CCND2: Life Technologies and Expression Analysis (LTEA) Assay for Cyclin D2 (CCND2) using HepaRG (AID 2283449). The method in brief:
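CCND2 transcript levels, quantified by qRT-PCR and normalised to three housekeeping genes, were fitted bidirectionally against 0.5% DMSO. HepaRG cultures were dosed 48 h in duplicate with an 8-point half-log series up to 100 uM.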

Read-out in experiment [4]: Cyclin Dependent Kinase Inhibitor 1A (CDKN1A), CDKN1A (gene 1026)
In words: LTEA_HepaRG_CDKN1A: Life Technologies and Expression Analysis (LTEA) Assay for Cyclin Dependent Kinase Inhibitor 1A (CDKN1A) using HepaRG (AID 2283450). The method in brief: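 Differentiated HepaRG cells in serum-free induction medium, exposed 48 h in duplicate to eight half-log concentrations up to 100 uM in 0.5% DMSO. mRNA measured by TaqMan qRT-PCR, normalized to ACTB, GAPDH, POLR2A; bidirectional fit versus DMSO.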

Read-out in experiment [5]: Cyclin D1 (CCND1), CCND1 (gene 595)
The experiment can be described thus: LTEA_HepaRG_CCND1: Life Technologies and Expression Analysis (LTEA) Assay for Cyclin D1 (CCND1) using HepaRG (AID 2283451).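 On AC50: TaqMan qRT-PCR transcript level normalised to ACTB GAPDH and POLR2A housekeeping genes.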 The method in brief: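 Differentiated HepaRG cells exposed 48 h in serum-free induction medium to eight half-log concentrations from 100 uM top, 0.5% DMSO, duplicates. CCND1 mRNA measured by Fluidigm TaqMan qRT-PCR, normalised to ACTB, GAPDH, POLR2A; bidirectional fit.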

Read-out in experiment [6]: flavin-containing dimethylaniline monooxygenases 3 (FMO3), FMO3 (gene 2328)
The experiment can be described thus: LTEA_HepaRG_FMO3: Life Technologies and Expression Analysis (LTEA) Assay for flavin-containing dimethylaniline monooxygenases 3 (FMO3) using HepaRG (AID 2283453). The method in brief: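 FMO3 transcript quantified by TaqMan qRT-PCR against three housekeeping genes after 48 h chemical exposure of HepaRG cells. Eight-point half-log series, top 100 uM, 0.5% DMSO vehicle; phenobarbital 1mM induction control; up- or down-regulation fitted.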

Read-out in experiment [7]: Cytochrome P450 (CYP1A1), CYP1A1 (gene 1543)
In words: LTEA_HepaRG_CYP1A1: Life Technologies and Expression Analysis (LTEA) Assay for Cytochrome P450 (CYP1A1) using HepaRG (AID 2283454). The method in brief: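 Differentiated human HepaRG cells, after 48 h plating, exposed in duplicate for 48 h in serum-free induction medium to 8 half-log concentrations up to 100 uM in 0.5% DMSO. CYP1A1 mRNA by qRT-PCR, normalized to ACTB/GAPDH/POLR2A; bidirectional fit versus DMSO.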

Read-out in experiment [8]: CFLAR gene, CFLAR (gene 8837)
In words: LTEA_HepaRG_CFLAR: Life Technologies and Expression Analysis (LTEA) Assay for CFLAR gene using HepaRG (AID 2283455). The method in brief:
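Transcript level by qRT-PCR (normalized to ACTB, GAPDH and POLR2A) after 48 h chemical exposure of HepaRG cells, top concentration 100 uM with half-log steps, 0.5% DMSO vehicle, duplicates; fitted bidirectionally against DMSO baseline.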

Read-out in experiment [9]: Forkhead box O1 (FOXO1), FOXO1 (gene 2308)
The experiment can be described thus: LTEA_HepaRG_FOXO1: Life Technologies and Expression Analysis (LTEA) Assay for Forkhead box O1 (FOXO1) using HepaRG (AID 2283456). The method in brief:
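FOXO1 transcript quantified by qRT-PCR after 48 h chemical exposure (top 100 uM, half-log steps, 0.5% DMSO) of HepaRG cells, housekeeping-normalized (ACTB/GAPDH/POLR2A). Changes fitted in both directions relative to vehicle.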

Read-out in experiment [10]: Forkhead box O3 (FOXO3), FOXO3 (gene 2309)
The experiment can be described thus: LTEA_HepaRG_FOXO3: Life Technologies and Expression Analysis (LTEA) Assay for Forkhead box O3 (FOXO3) using HepaRG (AID 2283459). The method in brief:
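FOXO3 transcript measured by qRT-PCR (normalized to ACTB, GAPDH, POLR2A) after 48 h exposure of HepaRG cells in serum-free induction medium. Duplicates, eight half-log concentrations up to 100 uM, 0.5% DMSO; gain or loss fitted against DMSO.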

Read-out in experiment [11]: ABC Transporter (ABCB1), ABCB1 (gene 5243)
The experiment can be described thus: LTEA_HepaRG_ABCB1: Life Technologies and Expression Analysis (LTEA) Assay for ABC Transporter (ABCB1) using HepaRG (AID 2283460). The method in brief: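 ABCB1 transcript level measured by TaqMan qRT-PCR against three housekeeping genes after 48 h chemical exposure of differentiated HepaRG cells. Top concentration 100 uM, half-log steps, eight points, 0.5% DMSO vehicle; bidirectional fit relative to DMSO.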

Read-out in experiment [12]: growth arrest and DNA damage 45 (GADD45B), GADD45B (gene 4616)
In words: LTEA_HepaRG_GADD45B: Life Technologies and Expression Analysis (LTEA) Assay for growth arrest and DNA damage 45 (GADD45B) using HepaRG (AID 2283461). The method in brief:
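Differentiated human HepaRG cells in serum-free induction medium exposed 48 h in duplicate to eight concentrations, top 100 uM, half-log steps, 0.5% DMSO. GADD45B mRNA by TaqMan qRT-PCR, normalized to ACTB, GAPDH, POLR2A; bidirectional fit versus DMSO.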

Read-out in experiment [13]: ABC Transporter (ABCB11), ABCB11 (gene 8647)
In words: LTEA_HepaRG_ABCB11: Life Technologies and Expression Analysis (LTEA) Assay for ABC Transporter (ABCB11) using HepaRG (AID 2283463). The method in brief:
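ABCB11 transcript levels quantified by TaqMan qRT-PCR against three housekeeping genes after 48 h chemical exposure of HepaRG cultures. Concentrations up to 100 uM in half-log steps, 0.5% DMSO vehicle; both induction and suppression scored.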

Read-out in experiment [14]: ABC Transporter (ABCC3), ABCC3 (gene 8714)
In words: LTEA_HepaRG_ABCC3: Life Technologies and Expression Analysis (LTEA) Assay for ABC Transporter (ABCC3) using HepaRG (AID 2283462). The method in brief: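 Differentiated human HepaRG cells exposed 48 h in serum-free induction medium, 0.5% DMSO vehicle, 8-point half-log series to 100 uM in duplicate. ABCC3 mRNA by qRT-PCR, normalised to ACTB, GAPDH, POLR2A; bidirectional fit vs DMSO.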

Read-out in experiment [15]: catalase (CAT), CAT (gene 847)
In words: LTEA_HepaRG_CAT: Life Technologies and Expression Analysis (LTEA) Assay for catalase (CAT) using HepaRG (AID 2283452). The method in brief:
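Expression of CAT was quantified by TaqMan qRT-PCR with ACTB/GAPDH/POLR2A normalization after 48 h chemical exposure of HepaRG. Eight-point half-log series, top 100 uM, in 0.5% DMSO; gain or loss fitted against vehicle.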

Read-out in experiment [16]: growth arrest and DNA damage 45 (GADD45A), GADD45A (gene 1647)
The experiment can be described thus: LTEA_HepaRG_GADD45A: Life Technologies and Expression Analysis (LTEA) Assay for growth arrest and DNA damage 45 (GADD45A) using HepaRG (AID 2283458). The method in brief: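 GADD45A expression was measured by TaqMan qRT-PCR against three housekeeping genes (ACTB, GAPDH, POLR2A) after 48 h treatment of HepaRG cells. Eight-point half-log series up to 100 uM in 0.5% DMSO, run in duplicate.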

Activity calls are given as the source filed them. How the source made its calls: active means hit-call score of the fitted dose curve at least 0.9, where 1 is the maximum; inactive means score below 0.9.

The AC50 is the concentration giving half of the maximal activity seen.

Chain of Fatty acid synthase (Homo sapiens) (P49327 whole entry, looked up): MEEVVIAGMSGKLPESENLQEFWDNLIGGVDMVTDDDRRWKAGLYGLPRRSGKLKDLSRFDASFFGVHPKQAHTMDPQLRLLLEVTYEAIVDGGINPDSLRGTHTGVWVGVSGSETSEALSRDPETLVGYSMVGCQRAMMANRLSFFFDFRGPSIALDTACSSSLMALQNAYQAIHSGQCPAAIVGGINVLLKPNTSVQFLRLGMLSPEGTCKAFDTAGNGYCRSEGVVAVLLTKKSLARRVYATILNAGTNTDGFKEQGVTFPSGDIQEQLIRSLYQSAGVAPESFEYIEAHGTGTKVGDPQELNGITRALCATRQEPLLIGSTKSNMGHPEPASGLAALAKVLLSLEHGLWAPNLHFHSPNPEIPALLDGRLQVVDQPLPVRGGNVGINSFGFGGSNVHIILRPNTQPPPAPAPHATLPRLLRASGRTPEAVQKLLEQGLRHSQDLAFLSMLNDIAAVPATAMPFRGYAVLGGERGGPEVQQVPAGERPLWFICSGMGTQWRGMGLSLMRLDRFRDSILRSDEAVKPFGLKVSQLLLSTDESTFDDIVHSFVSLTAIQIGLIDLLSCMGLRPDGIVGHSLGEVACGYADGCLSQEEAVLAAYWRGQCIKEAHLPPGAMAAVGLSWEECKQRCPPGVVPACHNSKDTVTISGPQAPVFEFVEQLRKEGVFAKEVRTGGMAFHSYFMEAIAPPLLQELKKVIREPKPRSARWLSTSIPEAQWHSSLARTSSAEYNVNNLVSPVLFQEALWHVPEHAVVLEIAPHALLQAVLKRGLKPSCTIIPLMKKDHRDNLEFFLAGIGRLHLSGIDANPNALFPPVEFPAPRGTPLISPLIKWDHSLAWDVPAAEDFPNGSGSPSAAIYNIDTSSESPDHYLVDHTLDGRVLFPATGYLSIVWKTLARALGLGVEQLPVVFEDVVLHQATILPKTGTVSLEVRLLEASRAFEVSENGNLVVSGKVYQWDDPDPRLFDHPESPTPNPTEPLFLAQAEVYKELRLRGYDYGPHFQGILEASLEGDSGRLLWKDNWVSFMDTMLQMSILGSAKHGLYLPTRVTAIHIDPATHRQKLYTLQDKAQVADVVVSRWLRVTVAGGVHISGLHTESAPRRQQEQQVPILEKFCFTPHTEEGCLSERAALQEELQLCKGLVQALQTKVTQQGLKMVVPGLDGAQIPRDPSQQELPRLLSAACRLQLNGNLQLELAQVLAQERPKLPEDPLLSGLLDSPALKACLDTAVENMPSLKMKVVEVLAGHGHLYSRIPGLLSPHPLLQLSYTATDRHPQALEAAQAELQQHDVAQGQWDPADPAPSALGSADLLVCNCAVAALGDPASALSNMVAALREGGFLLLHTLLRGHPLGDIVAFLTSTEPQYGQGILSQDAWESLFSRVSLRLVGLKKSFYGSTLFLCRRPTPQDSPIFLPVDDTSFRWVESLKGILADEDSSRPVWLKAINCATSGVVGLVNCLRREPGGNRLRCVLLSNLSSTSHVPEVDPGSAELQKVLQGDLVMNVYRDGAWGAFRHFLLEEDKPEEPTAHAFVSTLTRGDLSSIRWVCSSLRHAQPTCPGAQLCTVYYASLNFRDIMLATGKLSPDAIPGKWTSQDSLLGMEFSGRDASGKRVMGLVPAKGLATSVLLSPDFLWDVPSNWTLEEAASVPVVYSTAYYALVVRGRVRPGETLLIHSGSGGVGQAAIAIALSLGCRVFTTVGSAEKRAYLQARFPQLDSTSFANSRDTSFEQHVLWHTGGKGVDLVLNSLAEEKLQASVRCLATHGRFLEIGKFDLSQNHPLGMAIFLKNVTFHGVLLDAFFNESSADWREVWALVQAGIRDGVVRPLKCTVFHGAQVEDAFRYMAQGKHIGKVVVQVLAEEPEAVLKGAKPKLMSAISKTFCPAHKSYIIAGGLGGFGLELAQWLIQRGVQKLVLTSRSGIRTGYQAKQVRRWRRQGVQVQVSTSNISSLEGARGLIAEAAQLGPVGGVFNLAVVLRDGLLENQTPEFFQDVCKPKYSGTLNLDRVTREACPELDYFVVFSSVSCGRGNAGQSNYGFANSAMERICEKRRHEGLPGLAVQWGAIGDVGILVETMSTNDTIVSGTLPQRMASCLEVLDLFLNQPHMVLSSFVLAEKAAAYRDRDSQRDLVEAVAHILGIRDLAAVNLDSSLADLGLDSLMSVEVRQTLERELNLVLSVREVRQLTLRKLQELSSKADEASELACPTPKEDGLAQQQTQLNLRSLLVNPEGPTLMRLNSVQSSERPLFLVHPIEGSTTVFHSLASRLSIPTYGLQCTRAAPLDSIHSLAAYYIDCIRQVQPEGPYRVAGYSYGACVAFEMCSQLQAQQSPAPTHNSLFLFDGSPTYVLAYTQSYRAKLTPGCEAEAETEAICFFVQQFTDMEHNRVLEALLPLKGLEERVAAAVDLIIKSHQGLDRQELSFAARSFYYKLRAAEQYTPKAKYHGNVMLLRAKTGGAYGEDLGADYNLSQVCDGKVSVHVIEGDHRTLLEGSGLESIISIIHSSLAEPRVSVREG

Turning to `CCCCCCC(C)OC(=O)COc1nc(F)c(Cl)c(N)c1Cl` (stereo not given), the result in experiment [1], in experiment [2], in experiment [3], in [4], in experiment [5] and in [6] was inactive. Also, the result in [7], in experiment [8], in experiment [9], in experiment [10], in [11] and in experiment [12] was inactive. Also, in experiment [13], the molecule was classed as inactive.
`C[C@]12CC[C@@H]3c4ccc(O)cc4C[C@@H](CCCCCCCCCS(=O)CCCC(F)(F)C(F)(F)F)[C@H]3[C@@H]1CC[C@@H]2O` (stereo not given in full): the AC50 in [1] is 0.0482 µM (active); in experiment [3] it was 0.05 µM (active); in experiment [5], 0.0338 µM (active); in [6] it was 44.4 µM (active); in experiment [9], 0.0681 µM (active); in experiment [11], 27.8 µM (active). For the same molecule, the AC50 is 30.9 µM (active) in experiment [14] and 10.5 µM (active) in experiment [13]. The molecule was classed as inactive in experiment [2], in [4], in [8], in experiment [10] and in experiment [12].
With `COCCO`, the molecule was called inactive in [2], in experiment [4], in experiment [5], in [6], in experiment [7] and in experiment [8]. The call in experiment [10], in experiment [11], in [12] and in [13] was inactive.
`OB(O)O`: the molecule was classed as inactive in experiment [1], in experiment [2], in experiment [3], in [4], in [5] and in [15]. In addition, the molecule was called inactive in experiment [6], in experiment [8], in [16], in experiment [10], in [11] and in [12]. Besides, the molecule was called inactive in experiment [13].
On to `N[C@@H](Cc1cc(I)c(Oc2ccc(O)c(I)c2)c(I)c1)C(=O)O`, for which the result in experiment [1], in experiment [2], in experiment [3], in [4], in experiment [5] and in [8] was inactive. The molecule was classed as inactive in experiment [16] and in experiment [10]. For the same molecule, the AC50 in [6] is 40 µM (active); in experiment [11], 73.3 µM (active); in experiment [12], 7.94 µM (active); in experiment [13] it was 7.94 µM (active).
For the molecule `CCSC(=O)N(CC(C)C)CC(C)C`, the result in [1], in experiment [2], in [3], in [4], in [5] and in experiment [6] was inactive. In addition, the result in experiment [8], in [16], in experiment [10], in experiment [11], in experiment [12] and in experiment [13] was inactive.
For the molecule `CCCOC(=O)NCCCN(C)C`, the result in experiment [1], in experiment [2], in [3], in [4], in experiment [5] and in experiment [6] was inactive. Besides, the molecule was classed as inactive in experiment [8], in experiment [10], in [11], in experiment [12], in experiment [14] and in experiment [13].

Source of the values: PubChem BioAssay (EPA / NIEHS).
